Algae TAG accum = increases triacylglycerol in Chlamydomonas reinhardtii. calls only at 10 µM (by protocol). Chlamydomonas reinhardtii TAG, Nile Red fluorescence, 72 h. AID 1159537. 44,000 compounds, 0.84% hits; call rule not given here;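 further: hits raise Nile Red signal meaning more stored TAG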
The depositor's hits bear a star; i = inactive; + = active, no number. The sample as a whole holds a higher share of hits than the screen did.

SMILES | Algae TAG accum
COc1ccc(-c2noc(COc3ccc(Br)cc3C)n2)cc1OC | i
O=C1c2ccccc2C(=O)N1CN1CCN(Cc2ccc3c(c2)OCO3)CC1 | i
Cc1cc(OCCCN2CCN(C)CC2)ccc1C(C)C | i
Cc1cc(Nc2ccc(O)cc2)c2cccc(C)c2n1 | i
Cc1cccc(N(CC(=O)NCc2ccco2)S(=O)(=O)c2ccccc2)c1C | i
O=C(Nc1ccc(Cl)cc1F)c1ccc(C(=O)Nc2ccc(Cl)cc2F)cc1 | i
Cc1cc(Cl)c(OCCCN2CCN(C)CC2)c(Br)c1 | i
CCc1c(C)nc2c(-c3cccc(Br)c3)c[nH]n2c1=O | i
COc1ccccc1N1CCN(C2CCN(CCCc3ccccc3)CC2)CC1 | i
COc1ccc(Cc2nnc(NC(=O)CCCOc3ccccc3)s2)cc1 | i
Cc1ccc(NC(=O)Cc2ccc(Br)cc2)cc1 | i
Cc1ccc2[nH]c3c(c2c1)CCC3C(N)=O (stereo not drawn) | i
O=[N+]([O-])c1ccccc1S(=O)(=O)N1CCN(C2CCN(Cc3ccccc3)CC2)CC1 | +
O=C(Nc1scc(-c2cccs2)c1C(=O)O)c1cccs1 | i
O=C(Nc1ccc2oc(-c3cccnc3)nc2c1)c1ccncc1 | i
CC(C)(Oc1ccc(Cl)cc1)C(=O)N1CCN(c2ccc(F)cc2)CC1 | +
O=C(c1ccccc1)N1CCN(Cc2ccncc2)CC1 | i
CCCCNc1cc(C)nc(N2CCOCC2)n1 | +
Oc1ccc(Br)cc1CN1CCC(N2CCOCC2)CC1 | +
Cc1cccc(C(=O)NCC(C)CN(C)C)c1 (stereo not drawn) | i
CN(C)c1cccc(C(=O)N2CCOCC2)c1 | i
COc1ccc(Cl)cc1-n1c(C)cc(C=O)c1C | i
O=C(Nc1ccc(Br)cc1)c1cc(S(=O)(=O)N2CCCC2)c(Cl)cc1Cl | i
COc1cc(C)c(CN2CCC(N3CCCCC3)CC2)cc1C | i
COc1ccccc1N1CCN(C2CCN(Cc3cccc(F)c3)CC2)CC1 | +
SMILES | Algae TAG accum
C=CCc1ccccc1OCC(O)CN1CC(C)OC(C)C1 (stereo not drawn) | i
COc1ccc(CNC2CCCC2)cc1C | i
COc1ccccc1C(=O)N1CCN(C(=O)C(c2ccccc2)c2ccccc2)CC1 | +
Cc1ccc(NS(=O)(=O)c2ccc(F)cc2)c(Br)c1 | i
O=C(Nc1ccc(S(=O)(=O)N2CCCC2)cc1)c1ccccc1I | i
Cc1ccc(OCC(=O)Nc2ccc(F)cc2F)cc1 | i
CN1CCN(CC(O)COc2ccc(Cl)cc2Cl)CC1 (stereo not drawn) | i
CCOc1ccc(NC(=O)C(c2ccccc2)c2ccccc2)c([N+](=O)[O-])c1 | i
COc1ccc(-c2csc(Nc3ccc(C)c(Cl)c3)n2)cc1F | i
COCCNC(=O)c1cc(Cl)ccc1OC | i
O=Cc1cc(OCc2ccccc2)ccc1O | i
CCOc1ccccc1OCCCN1CCCC(C)C1 (stereo not drawn) | i
Cc1ccc(C)c(N2CCN(C3CCCCCC3)CC2)c1 | +
COc1cccc(C(=O)Nc2ccc3oc(-c4ccncc4)nc3c2)c1 | +
Cc1ccc(-n2c(C)ccc2C)c([N+](=O)[O-])c1 | i
CCN1CCC(N2CCN(c3ccc(Cl)cc3)CC2)CC1 | +
COc1ccc(Cl)cc1NS(=O)(=O)c1cc(Cl)ccc1OC | i
O=C(CSc1nnc(-c2cccnc2)n1-c1ccccc1)Nc1ccc(Br)cc1 | i
CC1=C(C(=O)Nc2cc(C)ccc2C)C(c2ccc([N+](=O)[O-])cc2)NC(=O)N1 (stereo not drawn) | i
O=C(CN1CCCCC1)NC12CC3CC(CC(C3)C1)C2 | +
CCOc1cc(-c2nc(-c3ccccn3)no2)cc(OCC)c1OCC | i
COc1cc2c(cc1OC)CN(Cc1ccc([N+](=O)[O-])cc1)CC2 | i
OCCN1CCN(CC2CCCCC2)CC1 | i
CCN1CCN(C2CCC(C(C)(C)C)CC2)CC1 (stereo not drawn) | +
NC(=O)c1ccccc1NC(=O)c1cccc(C(=O)Nc2ccccc2C(N)=O)c1 | i
SMILES | Algae TAG accum
Cc1cc(Cl)ccc1OCCN1CCNCC1 | i
COc1ccc(C(=O)N2CCN(C3C4CC5CC(C4)CC3C5)CC2)cc1 (stereo not drawn) | i
Cc1ccc(S(=O)(=O)N2CCOCC2)cc1NS(=O)(=O)c1ccc(C)c(C(N)=O)c1 | i
CCc1[nH]c2ccccc2c1C | i
CN1CCN(C2C3CC4CC(C3)CC2C4)CC1 (stereo not drawn) | +
Cc1c(C(=O)Nc2ccc(F)c(Cl)c2)cccc1[N+](=O)[O-] | i
COc1ccccc1N1CCN(C(=O)Nc2ccccc2Cl)CC1 | i
N#Cc1cc2c(nc1SCC(=O)Nc1ccc(S(N)(=O)=O)cc1)CCCC2 | i
COc1ccc(Br)cc1C(=O)Nc1ccc(Cc2ccncc2)cc1 | i
CCN(CC)C(=O)C1CCCN(Cc2ccc(C)cc2)C1 (stereo not drawn) | i
COc1cc(C(=O)Nc2cccc(F)c2)cc(OC)c1OC | i
O=C(c1ccc(CN2CCOCC2)cc1)N1CCN(c2ccc(F)cc2)CC1 | i
CCCN1CCC(N2CCN(S(=O)(=O)c3ccc(F)cc3)CC2)CC1 | i
CCC(C)c1ccc(OCCN2CCCC2)cc1 (stereo not drawn) | +
O=C(c1ccccc1)N1CCN(C(=O)c2ccc(Cl)cc2Cl)CC1 | i
COc1ccc(CN2CCCC(O)C2)cc1C (stereo not drawn) | i
COc1ccc(NC2=C(N(C)C)C(=O)c3ccccc3C2=O)cc1 | i
Fc1ccccc1OCCSc1nc2ccccc2[nH]1 | i
O=C(Nc1ccccc1O)c1ccc([N+](=O)[O-])cc1 | i
Cc1cc(Br)ccc1OCCOCCN1CCOCC1 | +
CS(=O)(=O)N(Cc1ccccc1Cl)c1ccc(C(=O)NC2CCCCC2)cc1 | i
c1coc(CN2CCN(C3CCCCC3)CC2)c1 | +
Cc1ccc(NC(=O)c2ccc(Cl)cc2)c(C)c1 | i
O=C(NCC12CC3CC(CC(C3)C1)C2)NC1CCCCC1 | i
O=[N+]([O-])c1ccccc1S(=O)(=O)N1CCN(c2ccc(F)cc2)CC1 | i
SMILES | Algae TAG accum
CCC(CC)C(=O)NCc1ccncc1 | i
CCC(=O)c1ccc(N2CCN(C(C)=O)CC2)c(F)c1 | i
CC(=O)c1cccc(NS(=O)(=O)c2cccc(C(=O)Nc3ccc(Br)cc3)c2)c1 | i
O=C(CSc1nc2ccccc2o1)Nc1ccccc1[N+](=O)[O-] | i
Cc1ccc(OCCSc2nc(C)cc(=O)[nH]2)cc1 | i
Cc1cc(NC(=O)c2ccc(F)cc2)ccc1Br | i
CC(=O)c1cccc(Nc2nc(-c3c(C)nc4sccn34)cs2)c1 | i
Cc1ccc(-c2nc(SCC(=O)N3c4ccccc4Sc4ccccc43)n[nH]2)cc1 | i
COc1cc2c(cc1OC)CN(Cc1cccc(F)c1)CC2 | i
CCC1CCCCN1C(=O)c1cccs1 (stereo not drawn) | i
CN1CCN(CCCOc2cc(Cl)ccc2Cl)CC1 | +
CC(=O)Nc1ccc(NC(=O)COc2ccc(C)c(C)c2)cc1 | i
CCOc1ccc(C(=O)NCCNC(=O)c2ccc(OCC)cc2)cc1 | +
CC(C)(C)C(=O)NCCC12CC3CC(CC(C3)C1)C2 | i
c1ccc(CN2CCC(N3CCN(C4CC5CCC4C5)CC3)CC2)cc1 (stereo not drawn) | +
CCc1nc2c(cnn2-c2ccccc2)c(=O)n1-c1cccnc1 | i
Cc1ccc(C(=O)Nc2ccc(Cl)cc2C)cc1C | +
Cc1cccc(-c2cc(NC(=O)c3ccccc3[N+](=O)[O-])n[nH]2)c1 | i
O=C(O)c1cccc2c1NC(c1ccc(F)cc1)C1CC=CC21 (stereo not drawn) | i
COc1ccc2nc(SCC(=O)Nc3ccc(Br)cc3)[nH]c2c1 | i
C=CCn1c(SCC)nnc1-c1ccc([N+](=O)[O-])cc1 | i

Source: PubChem
